# HCMV antiviral – qHTS Assay for inhibitors of the human cytomegalovirus (HCMV); AID 1259415, 2018; activity change, negative = inhibition, % at 57.5 µM; 4.5% of 410,000 active; HFF cells, HCMV-luciferase reporter, 72 h; stronger effect = lower value; in the data active means activity change below about -60%; inconclusive means no clear call, values can overlap the other calls; inactive means above about -39%
#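 After 16 h attachment at 37C, HFF cells received test compound and HCMV-luciferase (1 PFU/cell); reporter luminescence read 72 h later, data normalized against buffer-only and known inhibitor Salinomycin.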
# Shiga inhibitor – A qHTS for Small Molecule Inhibitors of Shiga Toxin; 9.2% of 290,000 active; inhibition, % at 38.7 µM; Vero cells, Shiga toxin protein synthesis inhibition reporter; in the data active means inhibition mostly above about 28%, no sharp cut-off; inactive means mostly below about 43%
# Pf growth 96h – Primary qHTS for delayed death inhibitors of the malarial parasite plastid, 96 hour incubation. 6.9% of 320,000 active. Potency, µM (highest dose often 28.7 µM), usual class: inhibitors. P. falciparum luciferase reporter growth, 96 h. AID 504834, 2011
#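 Compounds incubated with erythrocytes infected by luciferase-expressing P. falciparum (2% hematocrit, 0.05% parasitemia final) for 96 hours, 37 C in 5% CO2. Growth inhibition scored as decreased luciferase luminescence.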
# Pf growth 48h – Primary qHTS for delayed death inhibitors of the malarial parasite plastid, 48 hour incubation; P. falciparum luciferase growth in erythrocytes, 48 h; Potency, µM (top dose mostly 28.7 µM), most hits filed as inhibitors; 5.9% of 310,000 active; AID 504832, 2011
#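 Read-out is firefly luciferase luminescence from an integrated reporter in P. falciparum, so falling signal marks reduced parasite growth. Infected erythrocytes were at 2% hematocrit and 0.1% parasitemia (final) in Albumax-supplemented RPMI 1640.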
# HCV inhibitor – qHTS Assay for Inhibitors of Hepatitis C Virus (HCV); AID 651820, 2012; 3.4% of 340,000 active; Huh7.5.1 HCVcc-Cre infection, luciferase reporter, 44 h; Potency, µM (doses to about 41.8 µM), hits mostly inhibitors
#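 Whole-lifecycle infectious HCVcc-Cre system; cells 1,000/well, compound then virus (~0.5 moi) added 4 h after plating, 44 h culture. Luciferase read 15 sec following 15 min substrate incubation, room temp.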
# CHX counter – Cycloheximide Counterscreen for Small Molecule Inhibitors of Shiga Toxin | cell reporter, cycloheximide protein synthesis inhibition counterscreen | max response, % | 12% of 300,000 active | AID 2314, 2010; in the data active means max response mostly above about 13%, no sharp cut-off; inactive means mostly below about 14%; further: read at 38.3 µM for the half of the compounds with a filed dose
# A number is an active result; 0 = inactive; ? = inconclusive; - = no result given; [ ] = remark or other dose. Only some compounds are listed: those with a hit (about 21% of all), similar ones and a draw of the others. Unless noted, the call rests on the fitted dose curve; in most records, active means well fitted inhibition curve with a large enough effect; inconclusive means small, poorly fitted or top-dose-only effect, or another doubt; inactive means no such curve, though single readings can be large or run the other way.
SMILES,HCMV antiviral,Shiga inhibitor,Pf growth 96h,Pf growth 48h,HCV inhibitor,CHX counter
CCOC(=O)c1c(C)sc(Sc2ccc(Cl)cc2[N+](=O)[O-])c1OC,0,0,-,3.7µM,0,0
Cc1ccc(CC(=O)O/N=C(\N)c2cccc([N+](=O)[O-])c2)cc1,0,0,15µM,0,0,15
CCN(C(=O)c1cc2c(=O)oc3ccccc3c2s1)c1ccccc1F,0,-,-,-,-,-
O=c1c2c3c(sc2nc(NCCOCCO)n1Cc1ccco1)CCCCC3,0,0,?,?,0,0
Cc1ccc(Cl)cc1N1CCN(C(=O)CCS(=O)(=O)c2ccc3c(c2)oc(=O)n3C)CC1,0,-,-,-,-,-
CCC(=O)N(CCC(c1ccco1)c1ccccc1OC)Cc1cccs1 (stereo not given),0,0,10µM,-,?,0
CCOC(=O)C1=C(COC(=O)/C=C/c2ccccc2F)NC(=O)NC1C (stereo not given),-,-,0,0,0,-
Cc1sc2ncn(CC(=O)N3CCN(c4cccc(Cl)c4)CC3)c(=O)c2c1S(=O)(=O)N1CCN(c2ncccn2)CC1,0,-,-,-,-,-
NCCCC[C@H](NC(=O)[C@H](CCCN=C(N)N)NC(=O)[C@H](CO)NC(=O)[C@H](CCCN=C(N)N)NC(=O)[C@@H](N)Cc1ccc(O)cc1)C(=O)N[C@@H](Cc1ccc(O)cc1)C(=O)N[C@@H](CO)C(=O)N[C@@H](CO)C(=O)N[C@@H](Cc1c[nH]c2ccccc12)C(=O)N[C@@H](Cc1ccc(O)cc1)C(=O)O,-,0,-,-,-,0
Cc1cc(C)c2nc(N(Cc3cccnc3)C(=O)c3cccs3)sc2c1,0,-,-,-,-,-
COc1ccccc1C(=O)Nc1ccc(C(=O)c2ccccc2)cc1,0,62,0,0,0,27
O=C(CSc1nnc(C2CC2)n1C1CC1)c1cccs1,0,-,-,-,0,-
COc1cc2ccccc2cc1C(=O)Nc1ccc(CN2CCOCC2)cc1,0,0,0,0,6.3µM,20
COc1ccc(Nc2nc(NCc3ccco3)nc(N)c2[N+](=O)[O-])cc1,0,0,0,0,0,0
O=C(NCc1cccnc1)c1cc(-c2ccccc2)on1,0,0,?,0,0,40
CCc1cccc(CC)c1NC(=O)Cn1c(-c2ccccc2Cl)nc2ccccc21,0,37,0,0,0,22
CC(=O)N=c1c(C#N)cc2c(=O)n3cccc(C)c3nc2n1CCCOC(C)C,?,0,10.4µM,?,0,0
CCCCS(=O)(=O)N1CCN(S(=O)(=O)c2ccc(Cl)s2)CC1,0,0,0,0,0,0
COc1ccc(NC(=O)c2cc(S(=O)(=O)N3CCCCC3)cn2C)cc1Cl,0,-,-,-,-,-
CCC(=O)c1cc2c(cc1NC(=O)c1ccccc1F)OCCO2,0,-,-,-,-,-
C[C@@H]1CN([C@@H](C)CO)C(=O)CCCn2nncc2CO[C@H]1CN(C)C(=O)NC1CCCCC1,0,-,-,-,-,-
COc1ccc(N=C2SC(CC(=O)Nc3ccccc3OC)C(=O)N2Cc2ccco2)cc1 (stereo not given),0,40,?,0,?,24
COC(=O)c1ccc(COc2ccccc2/C=N/NS(=O)(=O)c2ccc(C)cc2)cc1,-94.0,0,?,0,-,0
Cc1nc2nc(C)c(NS(=O)(=O)c3ccc(Cl)cc3)c(=O)n2[nH]1,0,0,0,0,0,0
Cc1ccc(C(=O)OCC(=O)N(CC(C)C)c2c(N)n(Cc3ccccc3)c(=O)[nH]c2=O)o1,0,-,0,0,0,-
SMILES,HCMV antiviral,Shiga inhibitor,Pf growth 96h,Pf growth 48h,HCV inhibitor,CHX counter
CCOc1ccc(/C=N/n2c(C)nnc2C)cc1OC,0,0,0,0,0,0
C[C@@H]1CC[C@@]2(O[C@@H](CCO)C[C@@H](O)[C@@H]2O)O1,0,-,-,-,0,-
O=C1OC(N2C(=O)CC[C@H]2C(=O)Nc2ccc3c(c2)OCO3)c2ccccc21 (stereo not given in full),0,0,0,0,0.89µM,0
COc1ccc(C(=O)c2cn(Cc3ccccc3F)c3cc4c(cc3c2=O)OCO4)cc1,0,-,-,-,-,-
COc1cccc(COc2ccc3c(C)c(Cc4ccccc4)c(=O)oc3c2)c1,0,-,-,-,?,-
CCN(c1cc(C)cc(C)c1)S(=O)(=O)c1nnc(NC(=O)C2CCCCC2)s1,0,-,-,-,-,-
CN(C)CCCn1c2c3ccccc3ccc2c2oc(=O)c3ccccc3c21,-92,-,-,-,?,-
Cc1nc2nc(NC(=O)c3ccc(F)cc3)[nH]n2c(=O)c1Cc1ccccc1,0,-,-,-,-,-
CCC(=O)c1ccccc1OCC(=O)Nc1c(C)cccc1C,0,0,0,0,0,0
CN(C)c1nc2ncn(Cc3ccccc3)c2c(=O)[nH]1,0,0,?,0,0,0
COc1ccc(-c2csc3nc(C)nc(N4CCC(C)CC4)c23)cc1OC,0,0,0,0,?,0
COc1ccc(C(=O)/C=C/c2cccs2)c(OC(=O)c2cccc([N+](=O)[O-])c2)c1,0,131.7,0,0,0,59.7
O=C(Nc1ccc(NC(=O)C2CCCCC2)nc1)c1ccco1,0,66.2,0,0,0,52.5
C#C[C@]1(O)CC[C@H]2[C@@H]3CCc4cc(OC5CCCC5)ccc4[C@H]3CC[C@@]21C,0,0,?,0,0.63µM,0
COC(=O)c1ccc(C2c3[nH]c4ccccc4c3C[C@H]3C(=O)N(C4CCN(Cc5ccccc5)CC4)CC(=O)N23)cc1 (stereo not given in full),0,0,3.3µM,4.7µM,10µM,0
OCC1CCCN(Cc2cn(Cc3ccccc3)nc2-c2cc3ccccc3o2)C1 (stereo not given),0,0,0,14.7µM,0,0

# Source: PubChem
